Source: PubChem BioAssay (NCATS)
Where “and” joins values, the source holds several entries; their conditions need not be identical. Equal values may be shown once. Inconclusive results are not listed. Calls of active or inactive are those of the source. Unless noted, calls follow the shape of the full dose curve.

Experiments:
[1] = biological target: Androgen receptor (Homo sapiens) (UniProt P10275); assay: qHTS assay for small molecule agonists of androgen receptor signaling (AID 588515; active = well fitted curve in the direction sought with a large enough effect in the signal ratio, with a control signal flat; the % refers to the signal ratio; also: % is scaled to controls: 0 for no effect and ±100 for the full control effect); conditions: AR-UAS-bla HEK293, beta-lactamase ratio, agonist 16 h; activation: active compounds read high
Summary of the method: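 Stimulation of an AR-responsive β-lactamase reporter in GripTite HEK293 cells was measured after 16 h compound exposure at 37 °C, via CCF4 fluorescence after 2 h RT. EC50 from Hill fits, normalized to R1881 at 30 nM.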

[2] = biological target: Androgen receptor (Homo sapiens) (UniProt P10275); assay: qHTS assay for small molecule antagonists of androgen receptor signaling (AID 588516; active = well fitted curve in the direction sought with a large enough effect in the signal ratio, with a control signal flat, not every such curve was filed as active; the % refers to the signal ratio; also: % is scaled to controls: 0 for no effect and ±100 for the full control effect)
Summary of the method: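 Antagonist-mode qHTS: inhibition of R1881 (10 nM)-driven beta-lactamase expression in GripTite HEK 293 cells is measured after 16 h; values are Hill-derived IC50s normalized between R1881 and DMSO wells.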

[3] = biological target: Bile acid receptor (Homo sapiens) (UniProt Q96RI1); assay: qHTS assay for small molecule antagonists of farnesoid X receptor signaling (AID 588526); also: % is scaled to controls: 0 for no effect and ±100 for the full control effect
Summary of the method: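 Concentration-response titrations were fitted to the Hill equation for half-maximal inhibition and maximal response, with data normalised to 50 uM chenodeoxycholic acid and DMSO control wells. Cells: FXR-UAS-bla HEK293T, dialyzed FBS.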

[4] = biological target: Glucocorticoid receptor (Homo sapiens) (UniProt P04150); assay: qHTS assay for small molecule agonists of glucocorticoid receptor signaling (AID 588532; active = well fitted curve in the direction sought with a large enough effect in the signal ratio, with a control signal flat; the % refers to the signal ratio;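 also: 100% = dexamethasone at 0.1 µM and 0% = DMSO only wells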); conditions: HeLa MMTV-bla, beta-lactamase ratio, agonist, 18 h; active compounds read high; percent of dexamethasone control, DMSO zero
Summary of the method: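 Titration series, up to 92 uM, applied to GRE-bla HeLa cells for 18 h at 37 C. Detection by CCF4 FRET substrate after 2 h at RT.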

[5] = biological target: Glucocorticoid receptor (Homo sapiens) (UniProt P04150); assay: qHTS assay for small molecule antagonists of glucocorticoid receptor signaling (AID 588533; active = well fitted inhibition curve with a large enough effect in the signal ratio, with a control signal flat, not every such curve was filed as active; the % refers to the signal ratio;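 also: cells stimulated with 2 nM dexamethasone as agonist; % is scaled to controls: 0 for no effect and ±100 for the full control effect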)
Summary of the method: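 Antagonist-mode qHTS: compound titrations added to GRE-bla HeLa cells, then dexamethasone 2 nM final; 18 h, 37 C. CCF4 FRET fluorescence normalized to dexamethasone and DMSO; IC50 from Hill fit.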

[6] = biological target: Peroxisome proliferator-activated receptor delta (Homo sapiens) (UniProt Q03181); assay: qHTS assay for small molecule antagonists of peroxisome proliferator-activated receptor delta signaling (AID 588535; active = well fitted inhibition curve with a large enough effect in the signal ratio, with a control signal flat, not every such curve was filed as active; the % refers to the signal ratio)
Summary of the method: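 Compounds tested in titration on PPAR-delta-UAS-bla HEK293T cells grown in charcoal/dextran-stripped serum (2%); beta-lactamase activity read via CCF4 emission at 460 and 530 nm.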

[7] = biological target: Peroxisome proliferator-activated receptor gamma (Homo sapiens) (UniProt P37231); assay: qHTS assay for small molecule agonists of peroxisome proliferator-activated receptor gamma signaling (AID 588536; active = well fitted curve in the direction sought with a large enough effect in the signal ratio, with a control signal flat, not every such curve was filed as active; the % refers to the signal ratio;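 also: 0% = DMSO basal wells and 100% = rosiglitazone at 2 µM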)
Summary of the method: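 Compound treatment: 16 h, 37 C, HEK293 GeneBLAzer cells. Detection: CCF4, 2 h RT. Values: Hill-fit EC50, efficacy as % of 2 uM rosiglitazone.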

[8] = biological target: Peroxisome proliferator-activated receptor gamma (Homo sapiens) (UniProt P37231); assay: qHTS assay for small molecule antagonists of peroxisome proliferator-activated receptor gamma signaling (AID 588537; active = well fitted inhibition curve with a large enough effect in the signal ratio, with a control signal flat, not every such curve was filed as active; the % refers to the signal ratio;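 also: reporter cells co-stimulated with 50 nM rosiglitazone agonist during compound treatment; % of control where 0% means no effect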)
Summary of the method: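 HEK293 cells, PPAR-gamma-UAS-bla, 3000/well. Pre-incubation 6-6.5 h, 37 C. Compound titration with rosiglitazone 50 nM final, 16 h. CCF4 dye, 2 h RT, dual-emission fluorescence.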

[9] = qHTS assay for small molecule agonists of the antioxidant response element (ARE) signaling pathway (AID 651741; active = well fitted activation curve with a large enough effect in the signal ratio; the % refers to the signal ratio; also: potency is read from the fitted curve at half-maximal effect; as to activation: % of control where 0% means no effect)
Summary of the method: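 Beta-lactamase reporter expression driven by the antioxidant response element in HepG2 cells was detected by fluorescence with LiveBLAzer B/G FRET substrate (2 h, room temperature) following 16 h compound treatment at 37 C.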

[10] = qHTS assay for small molecule activators of the p53 signaling pathway (AID 651743; active = well fitted activation curve with a large enough effect in the signal ratio, not every such curve was filed as active; the % refers to the signal ratio; also: series mostly up to about 92 µM; % of control where 0% means no effect); conditions: HCT-116 p53RE-bla, beta-lactamase FRET ratio, 16 h; activation: active compounds read high
Summary of the method: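 Here HCT-116 cells with an integrated p53-responsive beta-lactamase gene were incubated with compounds (16 hours, 37 C) after a 5-hour plating period; beta-lactamase activity was detected as fluorescence intensity via B/G FRET substrate.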

Bile acid receptor (Homo sapiens), sequence (Q96RI1 whole entry, looked up): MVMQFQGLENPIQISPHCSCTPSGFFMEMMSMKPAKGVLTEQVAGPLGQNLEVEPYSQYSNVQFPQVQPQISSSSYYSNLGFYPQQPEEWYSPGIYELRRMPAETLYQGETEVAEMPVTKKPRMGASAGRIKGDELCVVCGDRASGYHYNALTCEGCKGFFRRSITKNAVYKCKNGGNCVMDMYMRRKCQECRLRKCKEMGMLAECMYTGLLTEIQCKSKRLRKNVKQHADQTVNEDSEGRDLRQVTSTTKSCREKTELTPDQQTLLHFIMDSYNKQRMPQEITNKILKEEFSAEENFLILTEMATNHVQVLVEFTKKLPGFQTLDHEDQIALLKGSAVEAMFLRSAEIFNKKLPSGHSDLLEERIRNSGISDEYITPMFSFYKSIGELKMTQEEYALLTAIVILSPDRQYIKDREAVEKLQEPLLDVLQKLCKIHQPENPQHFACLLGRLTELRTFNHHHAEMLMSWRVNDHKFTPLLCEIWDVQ
Peroxisome proliferator-activated receptor gamma (Homo sapiens), sequence (P37231 whole entry, looked up): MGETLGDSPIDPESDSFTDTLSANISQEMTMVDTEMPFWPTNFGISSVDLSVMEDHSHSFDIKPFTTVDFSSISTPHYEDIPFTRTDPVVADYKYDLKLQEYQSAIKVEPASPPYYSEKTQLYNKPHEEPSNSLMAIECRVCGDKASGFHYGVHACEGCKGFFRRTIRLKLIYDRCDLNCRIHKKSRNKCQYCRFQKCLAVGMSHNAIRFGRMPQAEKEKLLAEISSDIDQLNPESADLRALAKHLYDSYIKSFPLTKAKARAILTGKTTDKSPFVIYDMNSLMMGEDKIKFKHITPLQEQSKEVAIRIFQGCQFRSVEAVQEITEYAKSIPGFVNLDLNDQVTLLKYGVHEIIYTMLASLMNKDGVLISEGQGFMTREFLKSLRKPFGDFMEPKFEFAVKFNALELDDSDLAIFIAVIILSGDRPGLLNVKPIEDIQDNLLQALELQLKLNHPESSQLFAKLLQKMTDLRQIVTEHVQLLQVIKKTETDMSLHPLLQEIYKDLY
Peroxisome proliferator-activated receptor delta (Homo sapiens), sequence (Q03181 whole entry, looked up): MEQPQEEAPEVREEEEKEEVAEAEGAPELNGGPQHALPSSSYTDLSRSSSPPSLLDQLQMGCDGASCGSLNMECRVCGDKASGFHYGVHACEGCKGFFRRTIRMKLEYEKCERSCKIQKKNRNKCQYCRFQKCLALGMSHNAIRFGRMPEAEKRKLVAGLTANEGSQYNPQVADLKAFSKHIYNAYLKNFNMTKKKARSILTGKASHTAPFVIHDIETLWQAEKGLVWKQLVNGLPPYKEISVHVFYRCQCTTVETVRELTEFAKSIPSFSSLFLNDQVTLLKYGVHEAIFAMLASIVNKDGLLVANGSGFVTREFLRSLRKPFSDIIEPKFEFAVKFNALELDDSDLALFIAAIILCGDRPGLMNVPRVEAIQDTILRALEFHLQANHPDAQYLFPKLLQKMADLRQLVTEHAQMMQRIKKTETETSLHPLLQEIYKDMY
Glucocorticoid receptor (Homo sapiens), sequence (P04150 whole entry, looked up): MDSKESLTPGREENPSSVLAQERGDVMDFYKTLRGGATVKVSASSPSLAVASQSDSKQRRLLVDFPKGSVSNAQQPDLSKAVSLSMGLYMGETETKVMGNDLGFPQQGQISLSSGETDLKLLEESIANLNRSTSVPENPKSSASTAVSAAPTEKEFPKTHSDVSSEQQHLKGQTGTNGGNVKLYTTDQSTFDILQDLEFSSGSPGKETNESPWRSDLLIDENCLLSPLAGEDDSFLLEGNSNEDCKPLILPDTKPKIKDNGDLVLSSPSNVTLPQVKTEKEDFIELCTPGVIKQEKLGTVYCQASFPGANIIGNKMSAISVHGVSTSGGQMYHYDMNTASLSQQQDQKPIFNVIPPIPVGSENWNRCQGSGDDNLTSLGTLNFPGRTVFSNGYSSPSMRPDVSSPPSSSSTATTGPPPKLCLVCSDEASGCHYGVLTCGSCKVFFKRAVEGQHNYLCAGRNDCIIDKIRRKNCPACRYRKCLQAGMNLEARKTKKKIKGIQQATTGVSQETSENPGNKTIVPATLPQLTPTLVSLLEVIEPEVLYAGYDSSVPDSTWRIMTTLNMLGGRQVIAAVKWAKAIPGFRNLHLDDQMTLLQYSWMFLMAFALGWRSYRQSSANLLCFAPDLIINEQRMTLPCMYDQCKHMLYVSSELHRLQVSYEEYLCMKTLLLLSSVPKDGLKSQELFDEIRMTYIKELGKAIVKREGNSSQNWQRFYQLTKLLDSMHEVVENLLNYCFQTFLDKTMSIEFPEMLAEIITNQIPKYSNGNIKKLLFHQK
Androgen receptor (Homo sapiens), sequence (P10275 whole entry, looked up): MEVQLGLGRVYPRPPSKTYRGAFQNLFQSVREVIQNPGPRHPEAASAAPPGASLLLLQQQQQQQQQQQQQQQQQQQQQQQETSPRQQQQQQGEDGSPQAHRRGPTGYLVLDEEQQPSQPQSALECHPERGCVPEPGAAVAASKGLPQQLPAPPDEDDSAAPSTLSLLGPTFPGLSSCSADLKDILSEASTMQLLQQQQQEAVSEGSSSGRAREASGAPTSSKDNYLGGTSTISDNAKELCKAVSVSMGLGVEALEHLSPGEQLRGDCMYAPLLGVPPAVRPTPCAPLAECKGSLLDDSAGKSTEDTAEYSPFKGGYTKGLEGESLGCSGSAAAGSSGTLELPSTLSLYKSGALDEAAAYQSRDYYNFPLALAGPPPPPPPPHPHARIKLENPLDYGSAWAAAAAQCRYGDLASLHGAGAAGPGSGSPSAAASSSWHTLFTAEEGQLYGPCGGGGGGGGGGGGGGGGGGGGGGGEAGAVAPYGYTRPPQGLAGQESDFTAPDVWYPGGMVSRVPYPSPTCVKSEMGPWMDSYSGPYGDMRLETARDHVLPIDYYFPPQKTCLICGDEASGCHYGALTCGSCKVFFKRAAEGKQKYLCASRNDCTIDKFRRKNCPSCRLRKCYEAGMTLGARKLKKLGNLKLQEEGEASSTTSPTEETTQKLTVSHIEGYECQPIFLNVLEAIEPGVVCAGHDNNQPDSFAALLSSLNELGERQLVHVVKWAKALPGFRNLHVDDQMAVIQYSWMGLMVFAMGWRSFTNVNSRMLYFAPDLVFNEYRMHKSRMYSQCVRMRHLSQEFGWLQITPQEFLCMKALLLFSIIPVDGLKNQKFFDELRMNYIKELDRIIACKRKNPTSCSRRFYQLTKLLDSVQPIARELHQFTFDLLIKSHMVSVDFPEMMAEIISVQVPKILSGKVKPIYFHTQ

CSc1ccc(Cl)cc1
inactive: activation [1] -7.93% | outcome [2] | Potency [3] | activation [4] -2.12% | Potency [5] | Potency [6] | outcome [7] | Potency [8] | Potency [9]

CCCCCCCCCCCCCCO
inactive: Potency [9] | activation [10] -1.8%

OCCC(F)(F)C(F)(F)C(F)(F)C(F)(F)C(F)(F)C(F)(F)C(F)(F)C(F)(F)F
inactive: activation [1] 13.8% | outcome [2] | Potency [6] | Potency [9] | activation [10] 2.93%

C=C(C)C(=O)OCCC[Si](OC)(OC)OC
inactive: Potency [5] | Potency [6] | outcome [7] | Potency [9] | activation [10] -1.41%

NCCCCCCCCCCC(=O)O
inactive: activation [1] 0.655% | outcome [2] | Potency [3] | Potency [5] | outcome [7] | Potency [8] | Potency [9] | activation [10] 0.322%

CCCCCc1ccc(N)cc1
inactive: Potency [6] | outcome [7] | Potency [8] | Potency [9] | activation [10] 9.16%

CCCCCCCCCc1ccccc1
inactive: activation [1] 1.05% | outcome [2] | Potency [3] | activation [4] -4.94% | Potency [5] | Potency [6] | outcome [7] | Potency [8] | activation [10] -0.95%

Cc1ccc(N=Nc2c(O)ccc3ccccc23)c([N+](=O)[O-])c1
inactive: activation [1] 8.82% | outcome [2] | Potency [3] | activation [4] -1.07% | Potency [5] | Potency [6] | activation [10] -4.13%
active: Potency [9] 24.3 µM

CCCCCCCCCCCO
inactive: Potency [6] | outcome [7] | activation [10] 1.01%

Cc1ccc(Cl)cc1Cl
inactive: activation [4] -2.65% | Potency [5] | Potency [9] | activation [10] 1.63%

C=CC(=O)NC(C)(C)CS(=O)(=O)O
inactive: Potency [6] | outcome [7] | Potency [8] | Potency [9] | activation [10] 2.63% and -4%

CCC(=O)C1C(=O)CC(C(=O)O)CC1=O (centres undefined)
inactive: activation [1] -3.36% | activation [4] 6.99% | outcome [7] | activation [10] 2.03%

CC1(C)C(=O)NC(=O)N1CO
inactive: activation [4] -5.05% | Potency [5] | Potency [6] | outcome [7] | Potency [8] | activation [10] -0.511%

CN(C)C(=O)Nc1ccccc1
inactive: Potency [6] | outcome [7] | Potency [8]

CC(=O)N(CCN(C(C)=O)C(C)=O)C(C)=O
inactive: activation [1] 11.2% | outcome [2] | Potency [3] | activation [4] -10.7% | Potency [5] | Potency [6] | outcome [7] | Potency [9] | activation [10] 0.892%

CCCCCCCCCCCCCCCCN(C)C
inactive: activation [1] 8.77% | outcome [2] | activation [4] -11.7% | Potency [5] | Potency [6] | Potency [9] | activation [10] -1.17%

CC(C)(C)c1ccc(O)c(C(C)(C)C)c1
inactive: Potency [3] | activation [4] -9.25% | Potency [5] | outcome [7] | Potency [8] | activation [10] 1.63%

COC(=O)c1ccc(C(=O)OC)cc1
inactive: Potency [8] | Potency [9] | activation [10] -5.18%

O=C(O)CN(CCO)CCN(CC(=O)O)CC(=O)O
inactive: activation [1] 3.88% | outcome [2] | Potency [3] | activation [4] -10.4% | Potency [5] | Potency [6] | outcome [7] | Potency [9] | activation [10] -0.291%

Oc1ccc2ccccc2c1N=Nc1ccccc1
active: Potency [9] 3.06 µM
inactive: outcome [7]

COC(=O)c1cccc(C)c1S(=O)(=O)NC(=O)Nc1nc(OCC(F)(F)F)nc(N(C)C)n1
inactive: activation [1] 3.18% | outcome [2] | Potency [3] | activation [4] -2.8% | Potency [5] | Potency [6] | outcome [7] | Potency [8] | Potency [9]

CCCCOCC(C)OCC(C)O (centres undefined)
inactive: Potency [6] | Potency [8]

O=S(=O)(O)c1ccc(N=Nc2c(O)ccc3cc(S(=O)(=O)O)ccc23)cc1
inactive: Potency [6] | Potency [9]

CCCCCCCCCCCCO
inactive: Potency [3] | Potency [6] | outcome [7] | Potency [9]

c1ccc2cc3c(ccc4ccccc43)cc2c1
inactive: Potency [8]

CC(=O)OC1CCC(C(C)(C)C)CC1 (centres undefined)
inactive: activation [1] 3% | outcome [2] | activation [4] -9.53% | Potency [5] | Potency [6] | Potency [9] | activation [10] -2.06%

CC(=O)OC(C)(C)C1CC=C(C)CC1 (centres undefined)
inactive: outcome [7] | Potency [8] | Potency [9] | activation [10] -1.29%

CCCCCCCC/C=C\CCCCCCCCCCCCC
inactive: activation [1] 5.8% | outcome [2] | Potency [3] | activation [4] -8.32% | Potency [5] | Potency [6] | Potency [8] | Potency [9]

CC1(C)C(C=C(Cl)Cl)[C@H]1C(=O)OCc1cccc(Oc2ccccc2)c1 (some centres undefined)
inactive: activation [1] -0.893% | outcome [2] | activation [10] -1.46%

C[Si]1(C)N[Si](C)(C)N[Si](C)(C)N1
inactive: Potency [9] | activation [10] -5.2%
